Bioassay records (PubChem)
UCHL1 inh: inhibitors of human UCHL1 deubiquitinase; Ubiquitin carboxyl-terminal hydrolase isozyme L1 (Homo sapiens), P09936; purified UCHL1, Ub-rhodamine cleavage fluorescence; inhibition, % at 20 µM; actives 0.2% (n = 47,000); AID 1645859, 2021
Target sequence (P09936 whole entry, looked up): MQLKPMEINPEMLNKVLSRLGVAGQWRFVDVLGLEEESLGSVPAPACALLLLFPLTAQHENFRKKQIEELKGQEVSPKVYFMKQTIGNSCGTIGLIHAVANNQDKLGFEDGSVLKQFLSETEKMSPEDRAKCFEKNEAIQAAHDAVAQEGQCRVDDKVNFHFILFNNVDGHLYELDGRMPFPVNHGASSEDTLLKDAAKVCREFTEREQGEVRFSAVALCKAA
USP7 inh: inhibitors of human USP7 deubiquitinase. Ubiquitin carboxyl-terminal hydrolase 7 (Homo sapiens), Q93009. purified USP7, Ub-rhodamine cleavage fluorescence. inhibition, % at 20 µM. actives 0.3% (n = 47,000)
USP8 block: inhibitors of human USP8 deubiquitinase; AID 1645853, 2021; inhibition, % at 20 µM; purified USP8, Ub-rhodamine cleavage fluorescence, 30 min; Ubiquitin carboxyl-terminal hydrolase 8 (Homo sapiens), P40818; actives 4.2% (n = 47,000)
USP17 block: inhibitors of human USP17 deubiquitinase; purified USP17, Ub-rhodamine cleavage fluorescence, 3 h; AID 1645855, 2021; Ubiquitin carboxyl-terminal hydrolase 17-like protein 5 (Homo sapiens), A8MUK1; inhibition, % at 50 µM; actives 6.5% (n = 47,000)
USP30 block: inhibitors of human USP30 deubiquitinase; Ubiquitin carboxyl-terminal hydrolase 30 (Homo sapiens), Q70CQ3; purified USP30, Ub-rhodamine cleavage fluorescence; inhibition, % at 25 µM; actives 5.3% (n = 47,000); AID 1645860, 2021
USP10 inh: inhibitors of human USP10 deubiquitinase. purified USP10, Ub-rhodamine fluorescence, 60 min. Ubiquitin carboxyl-terminal hydrolase 10 (Homo sapiens), Q14694. inhibition, % at 20 µM. actives 1.1% (n = 47,000)
* hit, by the source's call. Most compounds without a hit are left out; they make up all but 12% or so of the library. Rule as the data show it: active = inhibition above about 30%; inactive = the rest.

How did CCN1C(=O)c2ccccc2C(=O)[C@@]2(C)CN(C(=O)Cc3ccccc3F)C[C@@H]12 do in these assays?
UCHL1 inh: 1; USP7 inh: 2; USP8 block: 12; USP17 block: 11; USP30 block: 16; USP10 inh: 0

How did O=S(=O)(Nc1ccc(N2CCCCC2)cc1)c1ccccc1F do in these assays?
UCHL1 inh: 6; USP7 inh: -4; USP8 block: 9; USP17 block: 34*; USP30 block: -68; USP10 inh: 2

Results for CCOc1ccc(C(=O)N2CCC(Nc3cccnc3)C2)cc1 (centres undefined) ?
UCHL1 inh: -7; USP7 inh: -15; USP8 block: 49*; USP17 block: -15; USP30 block: -357; USP10 inh: -7

Results for Cc1ccc(C(=O)NCCc2nc(-c3ccc4c(c3)OCO4)n[nH]2)cc1F ?
UCHL1 inh: 2; USP7 inh: -13; USP8 block: 32*; USP17 block: 47*; USP30 block: 69*; USP10 inh: 1

How did C[C@H]1C(=O)N(C)[C@@H]2CCN(S(=O)(=O)c3ccc(Cl)cc3)[C@@H]2C(=O)N1C do in these assays?
UCHL1 inh: 3; USP7 inh: 9; USP8 block: 6; USP17 block: 0; USP30 block: 12; USP10 inh: 2

Results for Nc1c(-c2nc3ccccc3[nH]2)c2nc3ccccc3nc2n1Cc1cccc(Cl)c1 ?
UCHL1 inh: -12; USP7 inh: -6; USP8 block: 16; USP17 block: 46*; USP30 block: -14; USP10 inh: -5

What do the screens show for `COc1ccccc1NC(=O)N1CCC2(CC1)Nc1ccccc1-n1cccc12`?
UCHL1 inh: 0; USP7 inh: -11; USP8 block: -132; USP17 block: -12; USP30 block: -16; USP10 inh: 6

What do the screens show for `O=C(COC(=O)c1cc2c(s1)CCC2)c1ccc2[nH]c(=O)[nH]c2c1`?
UCHL1 inh: 7; USP7 inh: -22; USP8 block: 70*; USP17 block: 56*; USP30 block: 2; USP10 inh: 4

How did CC1CCCN(S(=O)(=O)c2cc(-c3nnc(C4CC4)o3)co2)C1 (centres undefined) do in these assays?
UCHL1 inh: -2; USP7 inh: 0; USP8 block: 13; USP17 block: 3; USP30 block: -12; USP10 inh: -1

Results for CCOC(=O)C1CCCN(CC(=O)NC(c2ccccc2)c2ccccc2)C1 (centres undefined) ?
UCHL1 inh: 1; USP7 inh: -5; USP8 block: 2; USP17 block: -1; USP30 block: 21; USP10 inh: 1

How did O=c1oc2ccccc2cc1-c1nc(-c2ccc(Oc3ccccc3)cc2)cs1 do in these assays?
UCHL1 inh: 9; USP7 inh: 70*; USP8 block: 53*; USP17 block: 42*; USP30 block: -127; USP10 inh: 0

What do the screens show for `Cc1cc(C)n(CC2CCCCN2C(=O)Cn2cncn2)n1` (centres undefined)?
UCHL1 inh: -4; USP7 inh: -1; USP8 block: 0; USP17 block: -7; USP30 block: 3; USP10 inh: 1

What do the screens show for `O=C(COc1ccc(Cl)cc1)Nc1ccccc1C(=O)Nc1ccccc1`?
UCHL1 inh: 1; USP7 inh: 9; USP8 block: -40; USP17 block: -29; USP30 block: 0; USP10 inh: 22

What do the screens show for `Cc1cccc(NC(=O)CNC(=O)c2ccc(-c3noc(C4CCCC4)n3)cc2)c1C`?
UCHL1 inh: 3; USP7 inh: 18; USP8 block: 0; USP17 block: 32*; USP30 block: 35*; USP10 inh: 59*

What do the screens show for `O=C(Cn1c(CNC(=O)c2ccccc2)nc2ccccc21)Nc1ccc(F)cc1`?
UCHL1 inh: 1; USP7 inh: 18; USP8 block: 72*; USP17 block: 88*; USP30 block: 78*; USP10 inh: 44*

What do the screens show for `O=C(c1ccccc1)N1CCN(C(=O)c2cc(-c3cccnc3)n[nH]2)CC1`?
UCHL1 inh: -2; USP7 inh: -1; USP8 block: 6; USP17 block: 4; USP30 block: -2; USP10 inh: 0

What do the screens show for `Cn1c(CC2CCN(C(=O)NCc3cccc(F)c3)C2)nc2cccnc21` (centres undefined)?
UCHL1 inh: -4; USP7 inh: -4; USP8 block: -6; USP17 block: -16; USP30 block: -34; USP10 inh: -5

What do the screens show for `CCN(c1ccc(NC(=O)CSc2nnc(-c3ccccc3)n2-c2ccc(OC)c(OC)c2)cc1)C(C)C`?
UCHL1 inh: 11; USP7 inh: 11; USP8 block: 6; USP17 block: 63*; USP30 block: 46*; USP10 inh: 24

What do the screens show for `CCOc1ccccc1N1CCN(C(=O)C2CCN(Cc3cccc(OC)c3OC)CC2)CC1`?
UCHL1 inh: -3; USP7 inh: 0; USP8 block: -12; USP17 block: -4; USP30 block: -8; USP10 inh: -3

What do the screens show for `Nc1ccc(NS(=O)(=O)c2ccc3c(c2)OCCCO3)cc1`?
UCHL1 inh: 1; USP7 inh: -1; USP8 block: 33*; USP17 block: 16; USP30 block: -8; USP10 inh: 1

What do the screens show for `Cc1cc(C)cc(NC(=O)C2CCCN(S(=O)(=O)N3CCOCC3)C2)c1` (centres undefined)?
UCHL1 inh: 4; USP7 inh: 3; USP8 block: -137; USP17 block: 1; USP30 block: 8; USP10 inh: -2

Results for COc1ccc(NC(=O)c2ncoc2-c2cccs2)c(OC)c1 ?
UCHL1 inh: 6; USP7 inh: 4; USP8 block: 3; USP17 block: 46*; USP30 block: 9; USP10 inh: 6

Results for CCc1ccc(C(CC(=O)Nc2ccc3c(c2)OCO3)NC(=O)C(F)(F)F)cc1 (centres undefined) ?
UCHL1 inh: 0; USP7 inh: 11; USP8 block: 37*; USP17 block: 19; USP30 block: 16; USP10 inh: 6

Results for Cc1cc(-c2cnc(NCCCN3CCCC3=O)nc2-c2ccc(C)o2)on1 ?
UCHL1 inh: -6; USP7 inh: -3; USP8 block: -102; USP17 block: -40; USP30 block: -125; USP10 inh: -6

What do the screens show for `O=C(Cn1cc(S(=O)(=O)Cc2ccccc2)c2ccccc21)NCCC1=CCCCC1`?
UCHL1 inh: 2; USP7 inh: 4; USP8 block: -6; USP17 block: -13; USP30 block: -55; USP10 inh: 12

Results for O=C(Nc1nc2c(ccc3ccccc32)s1)C1CCCC1 ?
UCHL1 inh: 6; USP7 inh: 0; USP8 block: 26; USP17 block: 14; USP30 block: 34*; USP10 inh: 9
